For 16 molecules, outcome and AC50 results are on record in PubChem BioAssay (EPA / NIEHS).

The target of experiment [1] is Nucleoli Translocation, AR (gene 367) (UniProt P10275). As to the kind of experiment: UPITT_HCI_U2OS_AR_TIF2_Nucleoli_Antagonist: University of Pittsburgh U2OS Androgen Receptor-Transcriptional Intermediary Factor 2 (AR-TIF2) Antagonism High Content Imaging Assay for Nucleoli Translocation (AID 2283997). The method in brief: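 Compounds are added at 20 uM final concentration in 0.2% DMSO to U2OS cells carrying AR-RFP and TIF2-GFP fusions. Nucleolar AR-RFP fluorescence is then quantified by automated imaging. Antagonism is fitted positively against DHT baseline.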
Chain of Nucleoli Translocation, AR (gene 367) (P10275 whole entry, looked up, the tested form may be a part): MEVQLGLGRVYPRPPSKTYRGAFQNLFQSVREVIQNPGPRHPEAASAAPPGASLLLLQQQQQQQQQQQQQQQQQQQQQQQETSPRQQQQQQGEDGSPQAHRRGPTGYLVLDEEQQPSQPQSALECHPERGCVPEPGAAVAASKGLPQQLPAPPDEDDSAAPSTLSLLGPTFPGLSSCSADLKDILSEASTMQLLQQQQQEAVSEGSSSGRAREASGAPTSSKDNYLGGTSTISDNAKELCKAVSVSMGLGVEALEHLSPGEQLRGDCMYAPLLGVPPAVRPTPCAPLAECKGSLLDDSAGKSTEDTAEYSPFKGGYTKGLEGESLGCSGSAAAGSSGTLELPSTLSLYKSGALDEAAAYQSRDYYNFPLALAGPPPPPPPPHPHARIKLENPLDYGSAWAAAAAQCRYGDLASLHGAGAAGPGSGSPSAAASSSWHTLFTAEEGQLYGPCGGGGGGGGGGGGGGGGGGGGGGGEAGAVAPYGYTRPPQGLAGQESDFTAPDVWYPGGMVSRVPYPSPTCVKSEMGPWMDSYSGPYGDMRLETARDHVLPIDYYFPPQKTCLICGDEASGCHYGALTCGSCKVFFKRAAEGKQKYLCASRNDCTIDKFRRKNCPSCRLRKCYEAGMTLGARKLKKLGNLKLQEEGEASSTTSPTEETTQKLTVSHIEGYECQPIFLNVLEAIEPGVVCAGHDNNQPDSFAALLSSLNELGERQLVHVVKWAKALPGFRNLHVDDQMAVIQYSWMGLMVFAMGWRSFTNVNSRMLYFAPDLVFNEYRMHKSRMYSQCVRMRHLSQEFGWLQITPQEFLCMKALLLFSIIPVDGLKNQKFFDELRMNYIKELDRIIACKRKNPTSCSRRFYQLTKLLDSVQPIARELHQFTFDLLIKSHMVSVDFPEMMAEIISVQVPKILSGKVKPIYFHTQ

Experiment [2] has as its target Ratio of Nucleoli Translocation and Cytoplasm, AR (gene 367) (UniProt P10275). As to the kind of experiment: UPITT_HCI_U2OS_AR_TIF2_Nucleoli_Cytoplasm_Ratio_Antagonist: University of Pittsburgh U2OS Androgen Receptor-Transcriptional Intermediary Factor 2 (AR-TIF2) Antagonism High Content Imaging Assay for Ratio of Nucleoli Translocation and Cytoplasm (AID 2283999).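 Also: antagonists lower the DHT-driven ratio of nucleolar to cytoplasmic red signal.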 An outline of the steps:
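Read-out is the ratio of nucleolar to cytoplasmic AR-RFP fluorescence, imaged by high-content microscopy in U2OS cells coexpressing TIF2-GFP. Single-point 20 uM screen, triplicate confirmation, then 0.195–50 uM dose response; activity referenced to DHT baseline.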

The target is the same in experiment [3]. As to the kind of experiment: UPITT_HCI_U2OS_AR_TIF2_Nucleoli_Cytoplasm_Ratio_Agonist: University of Pittsburgh U2OS Androgen Receptor-Transcriptional Intermediary Factor 2 (AR-TIF2) Agonism High Content Imaging Assay for Ratio of Nucleoli Translocation and Cytoplasm (AID 2284000).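 Also: hits raise the red nucleolar to cytoplasm ratio above vehicle.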 An outline of the steps:
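Human osteosarcoma U2OS line, AR-RFP plus TIF2-GFP; compounds 0.195–50 uM final, 0.5% DMSO. Readout: nucleolar/cytoplasmic RFP ratio by HCI, positive direction vs DMSO baseline.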

Experiment [4] is described as follows: CCTE_Harrill_HTTr_Viability_MCF7: CCTE's 6-hour Cell Viability Assessment for the High-Throughput Transcriptomics (HTTr) Platform, in MCF-7 cells cultured in DMEM + 10% fetal bovine serum, Harrill Lab (AID 2284010; active = hit-call score of the fitted dose curve at least 0.9, where 1 is the maximum; inactive = score below 0.9). An outline of the steps:
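PI exclusion, high-content imaging; 8-pt dilution series, 6 h exposure; bidirectional fit vs DMSO (neg. ctrl/baseline); gain of signal = loss of membrane integrity.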

In experiment [5] the target is PGR (gene 5241) (UniProt P06401). As to the kind of experiment: TOX21_PR_BLA_Followup_Agonist_ratio: Tox21 HEK293 Progesterone Receptor (PR) Agonism Beta-lactamase Follow-Up Assay, Ratio (AID 2283933). An outline of the steps: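 Read-out: ratio of cleaved (ch2) to uncleaved (ch1) beta-lactamase substrate fluorescence, gain-of-signal relative to DMSO baseline. Cells: PR-UAS-bla HEK293T, 2% charcoal-stripped FBS; compound exposure 16 hr, 37C; substrate 2 hr, RT.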
Chain of PGR (gene 5241) (P06401 whole entry, looked up): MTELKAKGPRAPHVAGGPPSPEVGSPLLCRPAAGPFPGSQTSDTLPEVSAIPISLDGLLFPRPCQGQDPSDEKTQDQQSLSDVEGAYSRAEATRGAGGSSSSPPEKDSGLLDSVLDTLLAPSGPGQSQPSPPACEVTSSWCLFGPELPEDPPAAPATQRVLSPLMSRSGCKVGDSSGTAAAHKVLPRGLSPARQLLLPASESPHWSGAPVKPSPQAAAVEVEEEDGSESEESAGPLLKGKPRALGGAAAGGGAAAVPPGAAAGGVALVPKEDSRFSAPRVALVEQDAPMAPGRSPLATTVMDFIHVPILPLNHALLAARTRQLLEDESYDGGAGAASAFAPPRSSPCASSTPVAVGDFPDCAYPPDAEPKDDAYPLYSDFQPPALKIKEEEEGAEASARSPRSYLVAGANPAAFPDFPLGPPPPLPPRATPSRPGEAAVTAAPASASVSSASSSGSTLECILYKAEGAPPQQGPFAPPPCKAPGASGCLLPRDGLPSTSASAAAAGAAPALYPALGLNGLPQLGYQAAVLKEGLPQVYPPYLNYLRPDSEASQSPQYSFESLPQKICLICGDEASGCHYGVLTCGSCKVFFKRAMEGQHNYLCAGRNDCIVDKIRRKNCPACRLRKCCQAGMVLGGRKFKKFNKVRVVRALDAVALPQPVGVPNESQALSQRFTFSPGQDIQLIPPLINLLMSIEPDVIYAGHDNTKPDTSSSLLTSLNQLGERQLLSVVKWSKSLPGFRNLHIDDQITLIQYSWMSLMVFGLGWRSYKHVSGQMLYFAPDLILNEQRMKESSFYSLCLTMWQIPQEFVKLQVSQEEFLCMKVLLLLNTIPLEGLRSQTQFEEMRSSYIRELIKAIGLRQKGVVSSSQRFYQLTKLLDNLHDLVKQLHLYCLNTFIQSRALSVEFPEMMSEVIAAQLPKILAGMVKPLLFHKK

Experiment [6] has the same target. Kind of experiment: TOX21_PR_BLA_Followup_Antagonist_ratio: Tox21 HEK293 Progesterone Receptor (PR) Antagonism Beta-lactamase Follow-Up Assay, Ratio (AID 2283934). An outline of the steps: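 Read-out: blue/green beta-lactamase FRET ratio (cleaved ch2 over uncleaved ch1), fitted relative to DMSO baseline. Cells: PR-UAS-bla HEK293T, GAL4-UAS reporter, stimulated with 1 nM R5020 final; 16 hr compound exposure, 37C.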

Experiment [7] is described as follows: TOX21_PR_BLA_Followup_Agonist_viability: Viability Assessment in the Tox21 HEK293 Progesterone Receptor (PR) Agonism Beta-lactamase Follow-Up Assay (AID 2283935).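 Also: signal loss means lower viability so actives are cytotoxic.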 The method in brief: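 Luminescent ATP quantitation (CellTiter-Glo, 30 min, room temperature) in the same wells as the beta-lactamase read, on PR-UAS-bla HEK293T cells exposed to compound for 16 hr at 37C in 2% charcoal-stripped serum.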

Experiment [8] can be described thus: TOX21_PR_BLA_Followup_Antagonist_viability: Viability Assessment in the Tox21 HEK293 Progesterone Receptor (PR) Antagonism Beta-lactamase Follow-Up Assay (AID 2283936).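 Also: cells exposed to compound with R5020 agonist for 16 h; hits lower the luminescence signal meaning cytotoxicity.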 An outline of the steps:
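PR-UAS-bla HEK293T cells in medium with 2% charcoal-stripped FBS were treated with compounds plus R5020 for 16 hr at 37C. After the beta-lactamase read, CellTiter-Glo was added to the same wells and luminescence read after 30 min at room temperature.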

In experiment [9] the target is PGR (gene 5241) (UniProt P06401). Kind of experiment: TOX21_PR_LUC_Followup_Agonist: Tox21 HEK293 Progesterone Receptor (PR) Agonism Luciferase Follow-Up Assay (AID 2283937; active = hit-call score of the fitted dose curve at least 0.9, where 1 is the maximum; inactive = score below 0.9). The method in brief:
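Luminescence read-out (ONE-Glo, 30 min at room temperature) of PR-driven luciferase in HEK293-PR-A-luc cells after 16 h compound exposure at 37C; gain of signal fitted relative to DMSO baseline.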

For experiment [10] the target is unchanged. Kind of experiment: TOX21_PR_LUC_Followup_Antagonist: Tox21 HEK293 Progesterone Receptor (PR) Antagonism Luciferase Follow-Up Assay (AID 2283938).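 Also: curve fitted upward as signal gain over DMSO baseline despite antagonist label.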 An outline of the steps: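 Luminescence from ONE-Glo reagent, measured after 30 min at room temperature, served as readout. Cells (HEK293 carrying PR-A-luc) had been treated 16 h at 37C with DMSO-dissolved compounds. Activity was fitted against DMSO controls.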

Experiment [11] addresses Thyroid hormone receptor alpha (Rattus norvegicus) + Thyroid hormone receptor beta (Rattus norvegicus) (UniProt P18113+P63059). As to the kind of experiment: TOX21_TR_LUC_GH3_Agonist_Followup: Tox21 GH3 Thyroid Hormone Receptor Agonism Luciferase Follow-Up Assay (AID 2283939). The method in brief: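 Agonist-mode confirmatory run: 15 concentrations (5 nM to 92 uM final) on GH3 rat pituitary cells, 24 h at 37C/5% CO2, T3 as positive control. Luminescence read with ONE-Glo after 30 min.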

Experiment [12] can be described thus: TOX21_PR_LUC_Followup_Antagonist_viability: Viability Assessment in the Tox21 HEK293 Progesterone Receptor (PR) Antagonism Luciferase Follow-Up Assay (AID 2283940). An outline of the steps:
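Read-out: CellTiter-Glo ATP luminescence, loss of signal taken as reduced viability. Cells: HEK293-PR-A-luc, 3,000/well, 5 h settling, then 16 h compound exposure at 37C, 0% CO2.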

Experiment [13] can be described thus: TOX21_PR_LUC_Followup_Agonist_viability: Viability Assessment in the Tox21 HEK293 Progesterone Receptor (PR) Agonism Luciferase Follow-Up Assay (AID 2283941).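 Also: loss of signal means cytotoxicity so actives lower viability.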 The method in brief:
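Cytotoxicity counter-screen: ATP content by CellTiter-Glo luminescence, loss of signal = reduced viability. HEK293-PR-A-luc, 3,000 cells/well, compound exposure 16 h, 37C.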

For experiment [14], the target named is THRA (gene 7067) (UniProt P10827). As to the kind of experiment: TOX21_TRA_COA_Agonist_Followup_ratio: Tox21 Thyroid Hormone Receptor alpha Agonism through Coactivator Recruitment Follow-Up Assay, Ratio (AID 2283948; active = hit-call score of the fitted dose curve at least 0.9, where 1 is the maximum; inactive = score below 0.9). An outline of the steps: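 GST-TRa LBD 2.5 nM + 0.10% BSA + cpd; add fluorescein-SRC-2 200 nM, Tb-anti-GST 2 nM. TR-FRET ex 340, em 520/495 ratio. Norm: DMSO 0%, T3 100%; gain-of-signal fit.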
Chain of THRA (gene 7067) (P10827 whole entry, looked up, the tested form may be a part): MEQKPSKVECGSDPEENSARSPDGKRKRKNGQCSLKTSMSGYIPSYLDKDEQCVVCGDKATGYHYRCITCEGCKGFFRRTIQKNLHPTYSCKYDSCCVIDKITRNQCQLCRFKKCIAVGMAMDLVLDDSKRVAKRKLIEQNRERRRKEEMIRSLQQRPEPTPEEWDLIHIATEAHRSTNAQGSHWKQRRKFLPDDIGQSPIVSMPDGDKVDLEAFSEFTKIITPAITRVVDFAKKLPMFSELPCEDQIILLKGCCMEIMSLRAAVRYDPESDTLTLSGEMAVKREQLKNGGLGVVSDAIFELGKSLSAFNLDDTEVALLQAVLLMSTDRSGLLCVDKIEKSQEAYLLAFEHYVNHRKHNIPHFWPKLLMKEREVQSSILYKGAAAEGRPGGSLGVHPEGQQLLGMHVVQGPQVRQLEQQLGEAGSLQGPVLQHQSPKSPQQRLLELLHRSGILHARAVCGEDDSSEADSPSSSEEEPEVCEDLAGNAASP

Experiment [15] has as its target THRB (gene 7068) (UniProt P10828). Kind of experiment: TOX21_TRB_COA_Agonist_Followup_ratio: Tox21 Thyroid Hormone Receptor beta Agonism through Coactivator Recruitment Follow-Up Assay, Ratio (AID 2283963; active = hit-call score of the fitted dose curve at least 0.9, where 1 is the maximum; inactive = score below 0.9). The method in brief:
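Agonism is measured as coactivator recruitment in a purified-protein TR-FRET format, using GST-TRβ LBD at 5.0 nM, fluorescein-SRC-2 peptide at 200 nM and Tb-labeled anti-GST antibody at 2 nM. Values are 520:495 nm ratios relative to DMSO (0%) and T3 (100%).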

Experiment [16] deals with Retinoic acid receptor RXR-alpha (Homo sapiens) (UniProt P19793). Kind of experiment: TOX21_TR_RXR_BLA_Agonist_Followup_ratio: Tox21 Thyroid Hormone Receptor beta Retinoid X Receptor alpha (RXRa) Agonism Beta-lactamase (BLA) Follow-Up Assay, Ratio (AID 2283968). An outline of the steps:
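Read-out: blue/green (460:530 nm) FRET ratio from cleaved vs uncleaved CCF4 substrate, fitted for gain of signal relative to DMSO. Cells: HEK293T with RXRa-UAS-bla reporter; 16 h compound exposure, 11 concentrations, triplicate.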

The nature of experiment [17]: TOX21_TR_RXR_BLA_Agonist_Followup_viability: Viability Assessment in the Tox21 Thyroid Hormone Receptor beta Retinoid X Receptor alpha (RXRa) Agonism Beta-lactamase (BLA) Follow-Up Assay (AID 2283970). An outline of the steps:
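CellTiter-Glo ATP quantitation as viability read-out in RXRa-bla HEK293T cells (2,500/well, charcoal-stripped 2% FBS medium), 16h compound incubation at 37C. Loss of signal versus DMSO taken as cytotoxicity, analyzed by bidirectional curve fitting.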

Experiment [18] concerns DIO1 (gene 1733). As to the kind of experiment: CCTE_GLTED_hDIO1: CCTE's human Deiodinase 1 (DIO1) Inhibition Assay, Great Lakes Toxicology and Ecology Division (GLTED) Lab (AID 2283987).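 Also: isolated human DIO1 enzyme in a cell-free setup rather than cells; enzyme activity read as free iodide liberated from substrate via Sandell-Kolthoff colorimetry.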 An outline of the steps: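 Steps: human DIO1 enzyme plus test chemical, 3 h incubation; free iodide then quantified in a second Sandell-Kolthoff step by absorbance. DMSO served as negative control and baseline.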

Molecules are shown by their SMILES. Inconclusive results are not listed. Active and inactive are the calls of the source. The calls were made as follows, unless noted: active = hit-call score of the fitted dose curve at least 0.9, where 1 is the maximum; inconclusive = response in the unintended direction; inactive = score below 0.9.

Chain of Ratio of Nucleoli Translocation and Cytoplasm, AR (gene 367) (P10275 whole entry, looked up): as the sequence (P10275 whole entry, looked up, the tested form may be a part) above
Chain of THRB (gene 7068) (P10828 whole entry, looked up, the tested form may be a part): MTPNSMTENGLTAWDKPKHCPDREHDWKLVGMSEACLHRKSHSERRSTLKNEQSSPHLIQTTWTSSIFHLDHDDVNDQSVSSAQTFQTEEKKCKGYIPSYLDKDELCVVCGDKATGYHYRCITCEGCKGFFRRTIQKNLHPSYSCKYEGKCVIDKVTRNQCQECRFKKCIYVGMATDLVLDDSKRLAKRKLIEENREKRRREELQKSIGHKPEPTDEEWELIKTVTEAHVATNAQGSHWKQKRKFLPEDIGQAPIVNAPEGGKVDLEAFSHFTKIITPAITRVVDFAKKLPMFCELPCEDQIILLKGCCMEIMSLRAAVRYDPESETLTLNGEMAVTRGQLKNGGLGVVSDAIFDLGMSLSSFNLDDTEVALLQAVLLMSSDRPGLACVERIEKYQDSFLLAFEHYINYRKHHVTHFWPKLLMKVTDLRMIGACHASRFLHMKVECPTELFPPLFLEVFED
Chain of Retinoic acid receptor RXR-alpha (Homo sapiens) (P19793 whole entry, looked up): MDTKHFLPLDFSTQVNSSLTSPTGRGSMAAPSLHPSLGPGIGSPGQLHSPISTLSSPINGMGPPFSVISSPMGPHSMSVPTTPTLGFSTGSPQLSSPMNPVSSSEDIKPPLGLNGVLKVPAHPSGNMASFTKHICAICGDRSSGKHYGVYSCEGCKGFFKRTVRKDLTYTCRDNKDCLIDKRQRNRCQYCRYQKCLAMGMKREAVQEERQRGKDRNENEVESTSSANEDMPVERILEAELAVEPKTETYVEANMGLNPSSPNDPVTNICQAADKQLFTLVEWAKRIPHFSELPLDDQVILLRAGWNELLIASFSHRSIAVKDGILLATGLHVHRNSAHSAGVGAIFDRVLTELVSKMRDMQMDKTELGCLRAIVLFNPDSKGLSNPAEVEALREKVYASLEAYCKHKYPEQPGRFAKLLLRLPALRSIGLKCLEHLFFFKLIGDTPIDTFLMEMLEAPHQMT
Chain of Thyroid hormone receptor alpha (Rattus norvegicus) + Thyroid hormone receptor beta (Rattus norvegicus) (P63059 whole entry, looked up): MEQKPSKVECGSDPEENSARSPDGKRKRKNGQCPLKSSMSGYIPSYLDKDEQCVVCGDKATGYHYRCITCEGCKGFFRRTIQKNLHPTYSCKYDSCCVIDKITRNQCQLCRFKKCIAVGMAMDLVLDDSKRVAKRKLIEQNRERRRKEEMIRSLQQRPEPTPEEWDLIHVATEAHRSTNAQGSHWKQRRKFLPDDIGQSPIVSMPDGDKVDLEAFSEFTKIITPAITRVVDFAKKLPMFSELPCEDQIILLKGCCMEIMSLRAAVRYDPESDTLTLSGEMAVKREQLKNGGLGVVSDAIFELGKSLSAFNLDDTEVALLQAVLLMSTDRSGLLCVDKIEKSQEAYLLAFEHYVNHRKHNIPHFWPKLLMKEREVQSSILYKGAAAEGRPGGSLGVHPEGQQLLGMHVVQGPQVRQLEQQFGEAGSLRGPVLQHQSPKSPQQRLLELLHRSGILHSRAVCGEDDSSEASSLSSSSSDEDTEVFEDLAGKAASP
Chain of Thyroid hormone receptor alpha (Rattus norvegicus) + Thyroid hormone receptor beta (Rattus norvegicus) (P18113 whole entry, looked up): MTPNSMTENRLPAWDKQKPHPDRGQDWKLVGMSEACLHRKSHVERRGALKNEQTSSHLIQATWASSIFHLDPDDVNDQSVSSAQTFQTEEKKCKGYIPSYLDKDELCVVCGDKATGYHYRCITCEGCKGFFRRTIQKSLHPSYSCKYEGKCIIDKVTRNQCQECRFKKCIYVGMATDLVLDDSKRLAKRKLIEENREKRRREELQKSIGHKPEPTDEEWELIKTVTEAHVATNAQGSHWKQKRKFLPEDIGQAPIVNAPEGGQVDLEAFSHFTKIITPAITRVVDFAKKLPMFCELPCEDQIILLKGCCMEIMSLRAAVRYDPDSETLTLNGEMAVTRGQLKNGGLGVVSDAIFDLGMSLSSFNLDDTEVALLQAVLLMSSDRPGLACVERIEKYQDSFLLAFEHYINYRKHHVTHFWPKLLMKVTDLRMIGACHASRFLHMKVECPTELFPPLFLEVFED

`COCCOCCC[Si](C)(O[Si](C)(C)C)O[Si](C)(C)C`: the call in [1], in experiment [2] and in experiment [3] was inactive.

On to `Cc1ccc(O)c(-n2nc3ccccc3n2)c1`, for which the outcome in experiment [4] was inactive.

`F[Si-2](F)(F)(F)(F)F`: the outcome in experiment [1] and in experiment [3] was inactive.

Turning to `CN(N=O)C(=O)N[C@@H]1[C@@H](O)[C@H](O)[C@@H](CO)O[C@@H]1O`, the result in [4] was inactive.

In general, AC50 refers to the concentration giving half of the maximal activity seen. On to `O=C(c1ccccc1)c1ccc(O)cc1O`, for which the outcome in experiment [5], in experiment [7], in [8], in experiment [9], in [11] and in [12] was inactive. Besides, the result in experiment [13], in experiment [14], in experiment [15], in experiment [16], in [17] and in experiment [4] was inactive. Moreover, the half-maximal activity concentration (AC50) in experiment [6] was 63.5 µM (active); in [10] it was 33.5 µM (active).

On to `CCc1ccc(C)nc1`, for which the molecule was classed as inactive in experiment [1], in experiment [2], in experiment [3] and in experiment [4].

As to `CCCCCCCCn1sc(Cl)c(Cl)c1=O`, the AC50 in experiment [18] was 0.411 µM (active). Also, in [4], the outcome was inactive.

As for `C=CC(=O)OCC(F)(F)C(F)(F)C(F)(F)C(F)(F)C(F)(F)C(F)(F)C(F)(F)C(F)F`, the concentration at half-maximal activity (AC50) in [18] was 8.44 µM (active).

As to `Brc1ccccn1`, in experiment [4], the result was inactive.

Consider `O=C1C=CC(=O)N1c1ccccc1`, for which the AC50 in [1] was 5.44 µM (active); in [2], 5.34 µM (active). For the same molecule, the result in experiment [3] was inactive.

Regarding `CCCCCCCCCCCCC[N+](C)(C)Cc1ccccc1`, the values for the half-maximal activity concentration (AC50) in experiment [18], in experiment [1] and in experiment [2] were 38.7 µM (active), 13.7 µM (active) and 13.7 µM (active), respectively. The outcome in experiment [3] and in experiment [4] was inactive.

As for `CCC(Cc1c(I)cc(I)c(N)c1I)C(=O)O` (stereo not given), in experiment [4], the outcome was inactive.

With `CCOC(=O)C1CC(=O)C(=C(O)C2CC2)C(=O)C1` (stereo not given), the outcome in experiment [4] was inactive.

Consider `Cc1cc(=O)[nH]c(C(C)C)n1`, for which the outcome in experiment [4] was inactive.

As to `CC(=O)CCC(C)C`, the result in [4] was inactive.

As for `CCCCCCCCCc1ccc(OCCO)cc1`, the molecule was classed as inactive in experiment [1], in [2] and in experiment [4]. Further, the AC50 in experiment [3] was 75.5 µM (active).
